A short description of assay [1]: binders of probe aFSTL3 on microarray, primary screen, stem cell growth factor project, biochemical, small-molecule microarray, fluorescence 635/667 (AID 1064).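 Further: measures binding of the biotinylated anti-FSTL3 antibody to printed compounds.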 The note with it: higher = more signal.
Assay [2] can be described thus: binders from COS7 lysate, DM2A8 probe, primary screen, torsin A project, cell lysate, small-molecule microarray, fluorescence 635/667 (AID 1065). The note with it: higher = more signal, COS7 lysate expressing mutant human TOR1A.
A short description of assay [3]: binders of probe aFGF2 on microarray, primary screen, stem cell growth factor project, biochemical, small-molecule microarray, fluorescence 635/667 (AID 1067).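 Further: measures binding of biotinylated aFGF2 protein to printed compounds on slides; z-score merges feature fluorescence and signal-to-noise across triplicate slides.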 The note with it: higher = more signal.
The nature of assay [4]: binders of probe aFGF10 on microarray, primary screen, stem cell growth factor project, biochemical, small-molecule microarray, fluorescence 635/667 (AID 1071).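 Further: score merges 667 nm spot intensity and signal to noise from triplicate slides.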 The note with it: higher = more signal.
In assay [5] the target is Neurogenic locus notch homolog protein 2 (Homo sapiens) (UniProt Q04721). Put plainly: Notch2 binders on small-molecule microarrays, primary screen, biochemical, small-molecule microarray, 635 nm fluorescence, stem cell growth factors (AID 1073). The note with it: Notch2 binding, higher = more signal.
Chain of Neurogenic locus notch homolog protein 2 (Homo sapiens) (Q04721 whole entry, looked up, canonical isoform): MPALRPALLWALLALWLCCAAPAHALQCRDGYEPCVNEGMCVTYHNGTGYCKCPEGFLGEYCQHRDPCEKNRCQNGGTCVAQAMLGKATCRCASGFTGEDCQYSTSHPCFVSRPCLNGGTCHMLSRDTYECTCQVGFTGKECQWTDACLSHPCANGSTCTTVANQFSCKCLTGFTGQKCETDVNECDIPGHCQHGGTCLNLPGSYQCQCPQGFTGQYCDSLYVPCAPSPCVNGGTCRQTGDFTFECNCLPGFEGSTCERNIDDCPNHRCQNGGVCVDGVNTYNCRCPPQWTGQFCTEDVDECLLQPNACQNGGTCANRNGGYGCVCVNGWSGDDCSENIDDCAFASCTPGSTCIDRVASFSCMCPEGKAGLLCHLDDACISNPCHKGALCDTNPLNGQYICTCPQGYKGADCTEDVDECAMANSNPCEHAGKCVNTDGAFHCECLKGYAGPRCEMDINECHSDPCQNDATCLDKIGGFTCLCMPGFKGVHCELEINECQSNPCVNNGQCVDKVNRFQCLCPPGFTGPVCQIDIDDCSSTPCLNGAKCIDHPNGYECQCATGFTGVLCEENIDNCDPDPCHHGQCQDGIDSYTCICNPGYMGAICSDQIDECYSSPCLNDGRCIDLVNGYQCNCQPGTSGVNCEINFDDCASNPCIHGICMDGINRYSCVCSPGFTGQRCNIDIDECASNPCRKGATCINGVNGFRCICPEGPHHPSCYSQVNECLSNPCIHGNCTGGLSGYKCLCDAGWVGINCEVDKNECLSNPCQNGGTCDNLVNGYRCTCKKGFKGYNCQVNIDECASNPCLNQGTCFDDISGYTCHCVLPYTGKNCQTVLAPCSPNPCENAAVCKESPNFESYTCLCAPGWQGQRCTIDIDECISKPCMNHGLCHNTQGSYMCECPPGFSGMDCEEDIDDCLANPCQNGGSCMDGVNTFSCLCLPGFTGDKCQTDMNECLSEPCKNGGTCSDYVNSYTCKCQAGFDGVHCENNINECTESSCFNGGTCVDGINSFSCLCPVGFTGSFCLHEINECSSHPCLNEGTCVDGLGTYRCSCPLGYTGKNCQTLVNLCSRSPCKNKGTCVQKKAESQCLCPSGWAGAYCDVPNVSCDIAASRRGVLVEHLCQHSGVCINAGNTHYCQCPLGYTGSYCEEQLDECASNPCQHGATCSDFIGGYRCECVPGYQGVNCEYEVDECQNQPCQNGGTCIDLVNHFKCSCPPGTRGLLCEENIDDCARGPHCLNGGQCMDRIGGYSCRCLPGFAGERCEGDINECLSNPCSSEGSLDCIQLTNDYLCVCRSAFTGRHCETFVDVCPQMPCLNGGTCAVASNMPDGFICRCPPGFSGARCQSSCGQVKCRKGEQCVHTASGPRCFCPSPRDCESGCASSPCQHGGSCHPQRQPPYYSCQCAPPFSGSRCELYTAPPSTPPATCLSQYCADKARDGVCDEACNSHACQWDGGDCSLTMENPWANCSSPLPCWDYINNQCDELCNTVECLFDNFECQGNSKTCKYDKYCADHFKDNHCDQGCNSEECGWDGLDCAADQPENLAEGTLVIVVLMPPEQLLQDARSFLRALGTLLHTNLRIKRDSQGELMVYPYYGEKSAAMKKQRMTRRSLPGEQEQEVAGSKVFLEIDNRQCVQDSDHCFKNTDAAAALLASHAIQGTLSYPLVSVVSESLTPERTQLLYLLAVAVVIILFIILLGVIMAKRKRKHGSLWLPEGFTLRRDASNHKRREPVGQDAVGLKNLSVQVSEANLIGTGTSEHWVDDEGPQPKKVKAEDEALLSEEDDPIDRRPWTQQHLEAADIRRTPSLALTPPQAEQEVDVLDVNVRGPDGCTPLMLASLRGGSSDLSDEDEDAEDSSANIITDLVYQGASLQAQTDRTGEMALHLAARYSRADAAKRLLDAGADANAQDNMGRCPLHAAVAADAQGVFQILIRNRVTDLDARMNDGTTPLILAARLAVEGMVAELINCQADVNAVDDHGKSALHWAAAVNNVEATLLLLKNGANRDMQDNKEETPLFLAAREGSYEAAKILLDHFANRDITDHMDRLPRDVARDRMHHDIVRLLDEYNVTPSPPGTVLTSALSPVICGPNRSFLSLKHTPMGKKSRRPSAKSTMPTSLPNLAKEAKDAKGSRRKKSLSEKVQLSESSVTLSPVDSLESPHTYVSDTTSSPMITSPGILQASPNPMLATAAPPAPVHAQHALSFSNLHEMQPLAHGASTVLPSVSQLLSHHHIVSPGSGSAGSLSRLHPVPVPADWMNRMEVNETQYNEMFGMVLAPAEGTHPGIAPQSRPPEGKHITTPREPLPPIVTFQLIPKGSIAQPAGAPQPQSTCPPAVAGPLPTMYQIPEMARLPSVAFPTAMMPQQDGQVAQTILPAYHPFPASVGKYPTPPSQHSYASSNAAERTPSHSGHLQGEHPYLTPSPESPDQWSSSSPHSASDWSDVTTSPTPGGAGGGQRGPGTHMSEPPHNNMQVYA
For assay [6], the target named is Pro-neuregulin-1, membrane-bound isoform (Homo sapiens) (UniProt Q02297). Put plainly: NRG1 binders on small-molecule microarrays, primary screen, psychiatric disease protein project, biochemical, small-molecule microarray, fluorescence 635/667 (AID 1075).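 Further: score combines 667 nm spot fluorescence with signal to noise.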 As to conditions: NRG1 binding, 635 nm fluorescence, higher = more signal.
Chain of Pro-neuregulin-1, membrane-bound isoform (Homo sapiens) (Q02297 whole entry, looked up, the tested form may be a part, canonical isoform): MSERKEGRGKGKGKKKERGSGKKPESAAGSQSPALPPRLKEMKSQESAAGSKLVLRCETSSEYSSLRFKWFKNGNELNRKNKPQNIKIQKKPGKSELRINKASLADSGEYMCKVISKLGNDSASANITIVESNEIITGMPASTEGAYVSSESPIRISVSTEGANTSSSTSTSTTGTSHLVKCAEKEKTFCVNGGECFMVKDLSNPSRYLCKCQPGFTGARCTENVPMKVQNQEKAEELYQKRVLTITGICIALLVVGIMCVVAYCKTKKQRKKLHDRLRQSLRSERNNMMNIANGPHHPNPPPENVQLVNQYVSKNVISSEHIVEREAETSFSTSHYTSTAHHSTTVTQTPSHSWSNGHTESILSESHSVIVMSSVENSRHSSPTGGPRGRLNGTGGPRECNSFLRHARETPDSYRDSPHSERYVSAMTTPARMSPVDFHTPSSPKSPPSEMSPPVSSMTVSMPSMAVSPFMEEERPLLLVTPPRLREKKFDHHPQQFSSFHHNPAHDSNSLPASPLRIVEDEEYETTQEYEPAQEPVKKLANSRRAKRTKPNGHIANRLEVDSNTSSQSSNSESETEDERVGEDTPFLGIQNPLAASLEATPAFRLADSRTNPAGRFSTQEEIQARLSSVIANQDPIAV
Assay [7] deals with Neuregulin-1 EGF-like domain. Put plainly: binders of neuregulin-1 EGF-like domain, primary screen, biochemical, small-molecule microarray, 635 nm fluorescence (AID 1081).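 Further: binding of the protein to compounds printed on small-molecule microarray slides.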 The note with it: small-molecule microarray binding, higher = more signal.
Assay [8] is described as follows: FRG1 promoter luciferase signal modulators, primary screen, FRG1 inhibition for FSHD, cell-based, C2C12 myotubes, firefly/Renilla luciferase, luminescence (AID 1084). The note with it: higher = more signal, called active from +8 up or from −8 down.
Assay [9] is described as follows: binders of probe aFST on microarray, primary screen, stem cell growth factor project, biochemical, small-molecule microarray, fluorescence 635/667 (AID 1086).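 Further: score merges 667 nm fluorescence with signal-to-noise of each printed compound spot.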 As to conditions: higher = more signal.
The nature of assay [10]: binders of probe aHhip on microarray, primary screen, stem cell growth factor project, biochemical, small-molecule microarray, fluorescence 635/667 (AID 1087).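 Further: score merges spot fluorescence at 667nm with spot signal to noise ratio.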 As to conditions: higher = more signal.

Activity calls are given as the source filed them.

In the case of `Cc1cc(C)c(-c2cc([C@H](C)ON=C3[C@H]4CCn5c(=O)n(-c6ccccc6)c(=O)n5[C@H]4[C@H](O)[C@@H]4O[C@H]34)on2)c(C)c1`, the composite z-score is -0.437 in assay [1]; 1.55 in assay [2]; 0.0168 in [3]; 0.481 in assay [4]; 0.471 in assay [5]; 0.463 in assay [6]. Further, the composite z-score in [7] stood at 0.0257; in assay [9], 0.484; in assay [10], 0.0024. Moreover, the z-score in assay [8] is -0.793 (inactive).
Take `C=C(/C(=C/C[C@H](OC(C)=O)c1ccc(OCCO)cc1)c1cnc2ccccc2c1)C(C)C`: the composite z-score in assay [1] is -0.195; in assay [2] it was 0.214; in [3], -0.122; in assay [4] it was 1.11; in [5] it was 1.01; in assay [6] it was 0.69. Also, the composite z-score in assay [7] is 1; in [9] it was 0.182; in [10] it was -0.333. Further, the z-score in [8] was 0.372 (inactive).
With `CC(C)=CCCC(C)=CCON=C1[C@H]2CCn3c(=O)n(C)c(=O)n3[C@H]2[C@H](O)[C@@H]2O[C@H]12`, the composite z-score in assay [1] is -0.315; in assay [2] it was 0.491; in [3] it was -0.156; in assay [4], 0.585; in assay [5], 0.38; in [6], 0.763. Moreover, the composite z-score in assay [7] was 1.05; in assay [9], 0.412; in [10] it was -0.0673. The z-score in assay [8] is -0.713 (inactive).
Regarding `COC(=O)[C@@H]1CC[C@H](C)[C@@H](c2ccc(C)cc2)N1C(=O)c1ccc(C=NOC[C@@H](O)COCc2ccco2)cc1`, the composite z-score is 0.852 in assay [1]; 0.239 in assay [2]; -0.226 in assay [3]; -0.58 in assay [4]; -1.83 in [5]; -0.96 in assay [6]. Further, the composite z-score is -1.04 in [7], -0.72 in assay [9] and -0.137 in assay [10]. Moreover, in assay [8], the z-score is 0.495 (inactive).
As to `O=C1C[C@@H](O)[C@@H](O)[C@@H]2[C@@H]3C(=O)N(c4cccc(Oc5ccccc5)c4)C(=O)[C@@H]3CC[C@@H]12`, the composite z-score in assay [1] was -0.557; in assay [2], 0.272; in assay [3] it was -0.0598; in assay [4], 0.516; in assay [5] it was 1.26; in assay [6] it was 0.713. Also, the composite z-score in assay [7] stood at 1.01; in assay [9], 0.0399; in assay [10], 0.0659. Besides, in [8], the z-score was -0.211 (inactive).
Regarding `CO[C@@H]1COC(=O)CC=C[C@@H](C)COC(=O)[C@H](COCc2ccccc2)NC(=O)CC=C[C@H]1C`, the composite z-score is -0.611 in assay [1]; 2.32 in assay [2]; -0.162 in assay [3]; -0.903 in assay [4]; -0.75 in assay [5]; -0.698 in [6]. In addition, the composite z-score is -0.0535 in assay [7], -0.268 in [9] and 0.0749 in [10]. Moreover, in assay [8], the z-score is -1.05 (inactive).
Consider `COc1ccc(O[C@H]2C=C[C@@H](c3ccccc3)O[C@@H]2COC(=O)CCC(C)=NOC[C@@H](C)[C@H](OCc2ccccc2)C(C)C)cc1`, for which the composite z-score in [1] was -0.404; in [2] it was -0.48; in assay [3], -0.171; in assay [4] it was -0.14; in [5], -1.1; in [6], -1.09. Moreover, the results for the composite z-score in [7], in [9] and in [10] were -1.02, -0.504 and -0.184, respectively. The z-score in [8] is 0.696 (inactive).
Turning to `O=C1[C@H]2[C@H]3[C@H](O)[C@H](O)CC(=NOC[C@@H](O)COCc4ccco4)[C@H]3CC[C@H]2C(=O)N1c1cccc(Oc2ccccc2)c1`, the composite z-score in [1] was -0.0639; in assay [2] it was 1.55; in assay [3] it was -0.187; in assay [4] it was -0.0105; in [5] it was -1.31; in assay [6] it was 0.141. Also, the composite z-score was 0.603 in assay [7], -0.266 in assay [9] and -0.16 in [10]. The z-score in assay [8] is -0.425 (inactive).
Consider `C[C@@H]1CC[C@H]2C(=O)O[C@H](COc3ccc(C(C)(C)C)cc3)CN2[C@H]1c1ccc(Br)cc1`, for which the composite z-score in [1] was -0.417; in assay [2] it was -0.16; in assay [3], -0.026; in [4] it was -0.0359; in [5], 0.111; in assay [6] it was 0.536. For the same molecule, the composite z-score is -0.414 in [7], -0.0273 in [9] and -0.0296 in assay [10]. The z-score in assay [8] was 0.414 (inactive).
`O=C(CS)NCCCCCNC(=O)[C@H]1C[C@H]2C(=O)N3CCC[C@H]3C(=O)N2[C@H]1c1cccc(OCCO)c1`: the composite z-score is 0.32 in assay [1]; 1.52 in [2]; -0.0718 in assay [3]; 0.564 in assay [4]; -0.0686 in assay [5]; 0.665 in assay [6]. Also, the composite z-score in assay [7] is 1.35; in assay [9], 0.442; in [10] it was 0.0274. In addition, in assay [8], the z-score is 0.556 (inactive).
With `COC(=O)CC=C[C@H](C)[C@H](CO)NS(=O)(=O)c1ccc(C)cc1`, the composite z-score in assay [1] is -0.634; in assay [2], 0.0049; in [3], -0.163; in [4], 0.476; in [5] it was 0.24; in assay [6], -0.0696. Moreover, the composite z-score in [7] is 0.629; in assay [9], 0.12; in assay [10] it was -0.132. Besides, the z-score in [8] was -0.599 (inactive).
Consider `COC(=O)C1=C(C)N(Cc2ccccc2)[C@]23O[C@](C(=O)OC)(C(=O)N2[C@@H]1c1ccccc1)[C@H]1CCOC(=O)[C@H]13`, for which the composite z-score is -0.602 in [1]; 0.601 in [2]; -0.0956 in assay [3]; 0.649 in assay [4]; 0.783 in assay [5]; -0.146 in assay [6]. The composite z-score in assay [7] was 0.815; in [9], 0.0592; in assay [10], -0.0645. In addition, the z-score in [8] is -0.203 (inactive).
As to `C[C@@H](c1ccccc1)N1C(=O)[C@H]2[C@H]3[C@H](O)[C@H](O)CC(=NNC(=O)OCc4ccccc4)[C@H]3CC[C@H]2C1=O`, the composite z-score in assay [1] was 0.512; in assay [2], 0.16; in assay [3], -0.129; in assay [4], 0.201; in assay [5] it was 0.382; in assay [6], -0.207. In addition, the figures for the composite z-score in assay [7], in assay [9] and in assay [10] were -0.451, 0.366 and -0.236, respectively. Also, in assay [8], the z-score is 0.0168 (inactive).
For the molecule `COC(=O)[C@H](C)NC(=O)CCC1CC(OC(=O)NCCc2ccc(F)cc2)CC2(CCCC(COC(=O)NCCc3ccc(Cl)cc3)O2)O1` (stereo not given in full), the composite z-score was -0.655 in assay [1]; 1.39 in assay [2]; -0.0579 in assay [3]; 0.812 in assay [4]; 1.15 in assay [5]; 0.691 in assay [6]. In addition, the composite z-score is 0.595 in [7], 0.393 in [9] and -0.0672 in [10]. In addition, in assay [8], the z-score was 1.11 (inactive).
`CN(C)CCCNC(=O)[C@@H]1c2ccccc2C(=O)N(Cc2cc(F)cc(C(F)(F)F)c2)[C@H]1c1ccc(CO)cc1`: the composite z-score in assay [1] was 1.11; in [2], 1.01; in assay [3], -0.0692; in assay [4], -0.436; in assay [5], 0.102; in [6] it was 1.33. The figures for the composite z-score in assay [7], in assay [9] and in assay [10] were 1.36, -0.186 and 0.316, respectively. The z-score in assay [8] is -1.19 (inactive).
